Values joined by “and” are separate entries in the source; they are usually repeats but may differ in a detail not shown here. Identical values can stand only once. In all, about 290,000 compounds went through this assay and about 27,000 (9.3%) were called active. Cut-off read from the data, not from the text of the source: active = inhibition mostly above about 28% (no sharp cut-off); inactive = mostly below about 43%. This excerpt belongs to a sample that is enriched for actives.

The test in a line: A qHTS for Small Molecule Inhibitors of Shiga Toxin. Note: 0% is about no effect. Particulars: Vero cells, Shiga toxin protein synthesis inhibition reporter; at 38.7 µM, stronger effect = higher value. (qHTS replaces the single test concentration by a dilution series.)
One may read the inhibition as the change of the read-out against control, counted positive when it falls. As for `CCN(CC)CCN(C(=O)c1ccc(N2C(=O)CCC2=O)cc1)c1nc2cc3c(cc2s1)OCO3`, the inhibition is 29.6% (inactive).

In the case of `O=C(N/N=C/c1cccnc1)c1ccc(NC(=O)c2ccc(F)cc2)cc1`, the inhibition is 12.4% (inactive).

For `Cc1cc(C(=O)CSc2nc(N)cc(=O)[nH]2)c(C)n1Cc1ccco1`, the inhibition is -5.79% (inactive).

Regarding `COc1ccc(N(C(=O)c2cccnc2)S(=O)(=O)c2ccc(OC)c(OC)c2)cc1`, the inhibition was -7.61% (inactive).

With `CN(NS(=O)(=O)c1cccs1)c1ncc(C(F)(F)F)cc1Cl`, the inhibition is -2.15% (inactive).

`Cc1ccc2c(c1)N(CC(=O)N(Cc1ccccn1)Cc1ccco1)C(=O)C(C(C)C)O2` (stereo not drawn): the inhibition was 33.8% (active).

Regarding `Clc1cccc(-c2nc3nc4ccccc4nc3n2Cc2ccco2)c1`, the inhibition is 75.4% (active).

Take `CCOC(=O)C(=O)Nc1nc(-c2ccccc2)c(CC)s1`: the inhibition is -12% (inactive).

With `O=[N+]([O-])c1ccc(O)c(/C=N/Nc2ccccc2[N+](=O)[O-])c1`, the inhibition is 33.7% (active).

Consider `CC(Nc1nc(C(F)(F)F)nc2ccccc12)c1cccs1` (stereo not drawn), for which the inhibition was 29.3% (inactive).

With `Cn1c(=O)c2c(nc(NCCNC(=O)c3ccco3)n2Cc2ccccc2F)n(C)c1=O`, the inhibition is -9.7% (inactive).

Regarding `c1csc(-c2nc(-c3ccncc3)no2)c1`, the inhibition is 58.2% (active).

With `CC1=C(C(=O)OC2CCCCC2)C(c2ccccc2F)NC(=O)N1` (stereo not drawn), the inhibition is 4.41% (inactive).

As for `CSCCC(NS(=O)(=O)c1ccc(C)cc1)C(=O)NCCc1c[nH]c2ccccc12` (stereo not drawn), the inhibition was -5.02% (inactive).

As to `Cc1onc(C(=O)NCc2ccc(F)cc2)c1[N+](=O)[O-]`, the inhibition was 15.4% (inactive).

As for `C=CCc1ccccc1OCC(O)CN1CCN(CCO)CC1` (stereo not drawn), the inhibition is -5.91% (inactive).

`C=CCNC(=O)c1cc(-c2ccccc2O)on1`: the inhibition is 98.8% (active).

As to `CCN(CC)CCNC(=O)CCCCCn1c(=O)[nH]c2cc(C(=O)OC)ccc2c1=O`, the inhibition is 11.7% (inactive).

In the case of `Cc1ccc(CCN2CC(C(=O)NCCc3ccccc3)CC2=O)cc1` (stereo not drawn), the inhibition is 16.6% (inactive).

Take `O=C(Nc1ccc2oc(-c3ccccc3F)nc2c1)c1ccco1`: the inhibition was 85.3% (active).

In the case of `COc1ccc(C=C(C#N)C#N)c(CSc2ccccn2)c1`, the inhibition was -2.53% (inactive).

For the molecule `CC(C)(C)NCc1cc(Br)ccc1OC1CCCC1`, the inhibition is -3.59% (inactive).

Turning to `CCN(CC)CCn1c(/N=C/c2cc(Br)ccc2O)nc2ccccc21`, the inhibition is 26.3% (inactive).

Turning to `Cc1ccc(N(C(=O)Cc2cccs2)C(C(=O)NCC2CCCO2)c2ccncc2)cc1` (stereo not drawn), the inhibition is 59.4% (active).

On to `CC1C(=O)N(Cc2ccccc2)c2ccccc2N1C(=O)c1ccccc1` (stereo not drawn), for which the inhibition was 2.9% (inactive).

For `Cc1cccc(NC(=O)C2CCCN(C(=O)Nc3ccc(F)cc3)C2)c1C` (stereo not drawn), the inhibition is 1.84% (inactive).

Take `CC1CCN(C(=S)NC(=O)c2ccccc2Br)CC1`: the inhibition is 14.3% (inactive).

`CCC1Sc2ccc(S(=O)(=O)CCC(=O)NCc3cccs3)cc2NC1=O` (stereo not drawn): the inhibition is -5.71% (inactive).

With `COc1c(O)cc2oc(-c3ccc(O)c(O)c3)cc(=O)c2c1O`, the inhibition was 69.1% (active) and 69% (active).

Turning to `Cc1ccc2oc(C(=O)N3CCN(C)C[C@@H]3C(C)C)c(C)c2c1`, the inhibition is 42.3% (active).

With `CCOc1cc(-c2cc(-c3ccc(NC(C)=O)cc3)nc(N)c2C#N)ccc1O`, the inhibition was -1.91% (inactive).

In the case of `CCc1ccc(OCC2c3cc(OC)c(OC)cc3CCN2C(C)=O)cc1` (stereo not drawn), the inhibition was -3.8% (inactive).

Take `CCC(C)(C)NC(=O)CN(C(=O)CCC(=O)Nc1nccs1)c1ccc2c(c1)OCO2`: the inhibition is -6.38% (inactive).

As to `Cc1nn(C(C)C(=O)N2CCOCC2)c(=O)c2nn(-c3ccccc3)c(C)c12` (stereo not drawn), the inhibition is -9.86% (inactive).

For `CNC(=O)N1c2ccccc2C=Cc2ccccc21`, the inhibition was -6.09% (inactive).

Consider `COc1cc(SC)ccc1C(=O)N(Cc1ccccc1)c1ccccc1`, for which the inhibition was -14.7% (inactive).

As to `CCOc1c2ccc(C(=O)NCc3ccc4c(c3)OCO4)cc2nn1C`, the inhibition was 9.39% (inactive).

As for `Cc1nc(Nc2ccccc2F)c2nnn(Cc3ccccc3Cl)c2n1`, the inhibition is -8.68% (inactive).

`Cc1ccc(NC(=O)CCN2C(=O)c3ccccc3C2=O)cc1C`: the inhibition is 7.31% (inactive).

As for `COc1ccc(N/C=C(\C2OC(=O)c3ccccc32)[N+](=O)[O-])cc1` (stereo not drawn), the inhibition is 15.2% (inactive).

As for `N#Cc1ccc(N2Cc3ccccc3/C2=N/C(=O)Nc2ccc(Cl)cc2)cc1`, the inhibition is 24.7% (inactive).

Regarding `COc1ccc(C(=O)Nc2ccccc2C(=O)NCc2ccco2)cc1`, the inhibition is 55.1% (active).

Turning to `Cc1cccc(N2C(=O)NC(=O)/C(=C\c3cnn(-c4ccccc4)c3)C2=O)c1`, the inhibition was 65.5% (active).

For `COCCN1C(=O)C(=O)/C(=C(/O)c2ccc(S(=O)(=O)N3CCCCC3)cc2)C1c1ccc(OC)c(OC)c1` (stereo not drawn), the inhibition is 11% (inactive).

For the molecule `Cc1cccc(CCNS(=O)(=O)c2ccc3c(c2)NC(=O)CO3)c1`, the inhibition is -6.16% (inactive).

For the molecule `Cc1cc(Cl)ccc1OCc1nc(-c2ccncc2)no1`, the inhibition is 129% (active).

Take `Cc1ccc(-c2nc(-c3ccncc3)no2)c(C)c1`: the inhibition was 80.3% (active).

Regarding `COc1cc(OC)cc(C(=O)Nc2ccc(-c3nc4ccccc4o3)c(O)c2)c1`, the inhibition was 35.4% (inactive).

Regarding `COc1ccccc1N1CCN(C(=O)c2ccc(NC3=NC4CS(=O)(=O)CC4S3)cc2)CC1` (stereo not drawn), the inhibition was -1.81% (inactive).

`Cc1[nH]c2ccccc2c1C(=O)CN1CCCC(C)C1` (stereo not drawn): the inhibition is -6.74% (inactive).

`CN(C)S(=O)(=O)c1cccc(NC(=S)NCc2ccc3c(c2)OCO3)c1`: the inhibition was -10.4% (inactive).

For `Cc1nc(NC(=O)C23CCC(C)(C(=O)O2)C3(C)C)sc1C` (stereo not drawn), the inhibition is -12.8% (inactive).

For `O=C(c1cc2cc(Br)cc(Br)c2oc1=O)N1CCOCC1`, the inhibition was 11.8% (inactive).

With `O=c1c2c(nc3nc[nH]n13)CCC2`, the inhibition is 11.8% (inactive).

As for `NS(=O)(=O)c1ccc(CCNC(=O)CNC(=O)Cc2ccccc2)cc1`, the inhibition is -4.55% (inactive).

For `COCCN1CCn2c(nc3cc(NS(C)(=O)=O)ccc32)C1`, the inhibition is -2.98% (inactive).

On to `O=C(NC(=S)Nc1cccc(-c2ccc(CO)o2)c1)c1cccs1`, for which the inhibition is 127% (active).

With `CCOc1ccc(CN2CCC(n3nccc3NC(=O)C3CC3)CC2)cc1CO`, the inhibition was -3.78% (inactive).

Take `O=C(CN1CCN(c2ccccn2)CC1)NCc1cccs1`: the inhibition is -22.2% (inactive).

For `O=c1ccc(-c2ccc(S(=O)(=O)Nc3ccccc3)o2)n[nH]1`, the inhibition was -5.64% (inactive).

For `O=C(CN1CCc2cc3c(cc2C1)OCCCO3)Nc1ccccc1`, the inhibition is 18.6% (inactive).

As for `Cc1ccc(C(=O)NC(C)c2ccccc2)cc1Br` (stereo not drawn), the inhibition is 38.4% (inactive).

With `COc1ccc(S(=O)(=O)N2CCOC2CNC(=O)C(=O)NCc2ccncc2)cc1OC` (stereo not drawn), the inhibition is -13.1% (inactive).
